# Most compounds without a hit are left out; they make up all but 12% or so of the library.
# FMDV antiviral – blocks foot and mouth disease virus; Potency, µM (titrated, usually from 57.9 µM), without a hit: at the top dose activity change, negative = inhibition, usual class: inhibitors; hit rate 1.2% among 410,000; AID 1159524; FMDV antiviral cell-based qHTS; calls by dose curve; tested in HEK293T cells; also: read-out not given here; potency is read from the fitted curve at half-maximal effect; % is scaled to controls: 0 for no effect and ±100 for the full control effect; nearly all actives have a fitted effect of over 45% in size
# CHX counter – counter-screen for Shiga toxin inhibitors: cycloheximide protein synthesis inhibition | cell reporter, cycloheximide protein synthesis inhibition counterscreen | max response, % | hit rate 12% among 300,000; in the data active = max response mostly above about 13%, no sharp cut-off; inactive = mostly below about 14%; also: read at 38.3 µM for the half of the compounds with a filed dose; 0% is about no effect
# Sm TGR block – blocks Schistosoma mansoni thioredoxin glutathione reductase; purified TGR, DTNB reduction, TNB absorbance 405 nm; Potency, µM (series often up to 114 µM), for inactives: at the top dose activity change, negative = inhibition, most hits filed as inhibitors; hit rate 3% among 360,000; AID 485364; active = well fitted inhibition curve with a large enough effect; inconclusive = small, poorly fitted or top-dose-only effect; inactive = no such curve, though single readings can be large or run the other way; also: potency is read from the fitted curve at half-maximal effect; % is scaled to controls: 0 for no effect and ±100 for the full control effect; nearly all actives have a fitted effect of over 60% in size
#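 First, TGR (20 nM dispensed) and NADPH were mixed with compound. Second, a 15 min room-temperature incubation followed. Third, further NADPH and then DTNB were added to start the reaction. Finally, TNB absorbance was monitored kinetically.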
# Shiga inhibitor – inhibitors of Shiga toxin in Vero cells. Vero cells, Shiga toxin protein synthesis inhibition reporter. inhibition, % at 38.7 µM. hit rate 9.2% among 290,000. AID 2315; in the data active = inhibition mostly above about 28%, no sharp cut-off; inactive = mostly below about 43%; also: 0% is about no effect
# Numbers without * were called inactive; i = inactive; ? = inconclusive; · = no result shown; + = active, no number.
SMILES,FMDV antiviral,CHX counter,Sm TGR block,Shiga inhibitor
Cc1ccc(OCCNC(=O)Cn2cnc3c(=O)n(C)c(=O)n(C)c32)cc1C,-11%,-4,4%,4
CCC1CCCCN1CCCNC(=O)c1ccc2c(c1)N(Cc1ccccc1F)C(=O)c1ccccc1S2(=O)=O (configuration not stated),-7%,·,10%,·
O=C(/C=C/c1cccc(Cl)c1)Nc1ncccn1,31%,15,-4%,55*
O=C(CCl)Nc1ccc(N=Nc2ccccc2)cc1,-12%,128*,40µM*,106*
CCN(Cc1ccccc1)S(=O)(=O)c1ccc2c(c1)CC(C)N2C(=O)C1CCC1 (configuration not stated),-20%,·,-1%,·
Cc1ccc(NC(=O)CCn2nc(C)c(S(=O)(=O)N3CCCCC3)c2C)cc1Cl,-17%,·,8%,·
O=C(CSc1nnc(-c2ccc3c(c2)OCCO3)o1)N1CCCC1,-38%,44*,-6%,43
Cc1cc(=O)oc2cc3c(cc12)CCCN3,58%,19*,-10%,27
COc1ccc(C2=C(N)c3ccccc3C2=O)cc1,·,42*,4%,102
CCc1ccc(OCC(=O)N(Cc2ccco2)Cc2ccccc2Cl)cc1,-24%,·,4%,·
COCCn1nnnc1C(c1ccccc1)N1CCN(C)CC1 (configuration not stated),-1%,-3,6%,-2
CS(=O)(=O)c1ccc(C(=O)OC2CCOC2=O)cc1[N+](=O)[O-] (configuration not stated),5%,-1,2.8µM*,2
CSc1cccc(NC(=O)/C=C/c2cccc(Cl)c2)c1,-13%,72*,-1%,143*
Cc1nc(NC(=O)CSc2nnnn2C)sc1C,55%,40*,-4%,71*
Cc1cc(C)cc(NC(=O)C2CCCN(c3cnccn3)C2)c1 (configuration not stated),-13%,·,3%,·
CC(C)Oc1cccc(OCCN2C(=O)c3ccccc3C2=O)c1,41%,27*,18%,36*
CC(C)(C)c1ccc(-c2nc(SCC(=O)Nc3ccc(Cl)cc3)[nH]c(=O)c2C#N)cc1,-17%,2,0%,32
Cc1cc(-n2c(C)nc3ccccc3c2=O)ccc1NC(=O)c1cccc([N+](=O)[O-])c1,-25%,·,16%,·
Cc1csc(NC(=O)c2cc3c(s2)-c2ccccc2OC3)n1,-7%,59*,-9%,+
CN(CCNC(=O)C1CCC(=O)N(Cc2cccc(F)c2)C1)CCc1ccccc1 (configuration not stated),6%,10,?,-2
CC(Cc1ccc(O)c(O)c1)(NN)C(=O)O (configuration not stated),7%,·,·,·
N/C(=N\OC(=O)CCC1CCCC1)c1ccncc1,0%,20*,·,80
CN(C)CCNC(=S)Nc1ccccc1Cl,7%,-5,-8%,-5
COc1ccccc1CNc1ccc(-c2nc(-c3cccnc3)no2)cc1[N+](=O)[O-],3%,·,0%,·
COc1ccc(NC(=O)CSC2=Nc3ccccc3C3=NC(CC(=O)NCc4ccc(F)cc4)C(=O)N23)cc1 (configuration not stated),-15%,·,10%,·
SMILES,FMDV antiviral,CHX counter,Sm TGR block,Shiga inhibitor
O=C(CN1C(=O)/C(=C/c2ccco2)SC1=S)Nc1ccc(O)c(C(=O)O)c1,-6%,-3,14µM*,-5
CCN(CC)C(=O)C(C)N(C#N)c1nc(Cl)nc(N(C)C)n1 (configuration not stated),-12%,-3,0%,-17
O=C(COc1ccccc1[N+](=O)[O-])N1CCC(Cc2ccccc2)CC1,-26%,-3,-1%,-2
CC(=O)c1sc(N)c(C(=O)OC(C)C)c1C,14%,19*,0%,24
Cc1ccc(NC(=O)Cn2ncn3c(cc4ccccc43)c2=O)cc1C,6%,·,0%,·
Cc1ccc(C)n1-c1c(C(=O)NCCC(C)C)sc2ncccc12,-11%,·,-3%,·
COc1ccc(NC2CCCN(C(=O)c3cc4ncccn4n3)C2)cc1 (configuration not stated),14%,25*,-32%,36*
COCCn1nnnc1C(c1ccc2ncccc2c1)N1CCN(c2ccccc2F)CC1 (configuration not stated),?,-3,1%,-2
COc1ccc(CC(=O)NC(=S)Nc2ccc(S(N)(=O)=O)cc2)cc1,-20%,2,-34%,-9
CCc1ccccc1NC(=O)C(CC)Sc1ncnc2c1sc1ccccc12 (configuration not stated),-10%,·,2%,·
CN(C)C(=O)COc1ccc(S(=O)(=O)c2ccc(OCC(=O)N(C)C)cc2)cc1,7%,-2,79µM*,18
c1ccc(Cc2ccc(OCCn3cncn3)cc2)cc1,-18%,-2,17%,-5
O=C(O)CCC(=O)Nc1cccc(-c2nnc(-c3ccccc3)o2)c1,19%,11,25µM*,14
COCCN1CCn2c(nc3cc([N+](=O)[O-])ccc32)C1,-5%,-3,40µM*,-4
O=C(CSc1nnnn1-c1ccc(F)cc1)c1ccc(O)c(O)c1,0%,38*,-22%,58
COc1cc(-c2cc(OC)c3c(C)oc(C)c3c(=O)c2)ccc1OC(=O)c1ccccc1C,?,·,-11%,·
